The record followed here is PMC12136788.

B1: chr10:122937732:122937852:-|CDS|ENSG00000119965|unk|total|mutant (ssRNA)
RNA: GGGAGUUCUACAGUCCGACGAUCGUAAGUGACAACUCAAAUAUACCCAACUCCGAGUUGCUGCCUUUUCUCCAGAAUUUAUGCCGUCAAGUUAAUCAUCUCCAUGUGGGAAAUAAGACCGAGUGUCAGGAAAACAUCACCAAGCAACAGAGGAUUGAGCAUCA
B2: chr4:168927217:168927233:+|3pUTR|ENSG00000129116|msi1_unk|FALSE|overlapping (ssRNA)
RNA: GGGAGUUCUACAGUCCGACGAUCAACCACCCAAAUGACCAAGGCAUAUAUAGUAUUUGGAGGAAUCAGGGGUUUGGAAGGAGUAGGGAGGAGAAUGAAGGAAAAUGCAACCAGCAUGAUUAUAGUGUGUUCAUUUAGAUAAAACAACAGAGGAUUGAGCAUCA
B3: chr17:58090057:58090109:+|3pUTR|ENSG00000264364|msi1_unk|FALSE|overlapping (ssRNA)
RNA: GGGAGUUCUACAGUCCGACGAUCGGGUAGGAUUAGCUUGAAUCUUUUUUUUCUUUACAUUUUUCUCCUGUCUGCUCCCUGCUUAGCCCUCAGUUUCCUCAUUCCUCUGGAGUUCUCUUAGAGCAGCCCCUGUUGUUAGUUGGCCAACAGAGGAUUGAGCAUCA
B4: chr1:228494639:228494729:+|3pUTR|ENSG00000168159|msi1_unk|FALSE|overlapping (ssRNA)
RNA: GGGAGUUCUACAGUCCGACGAUCGCCAUCGUGUCUCAUCUUGCUGUUAUCUCUAGCUCUUUCCCUCCUCCCAUUUCCUUUAGUAGUUGAAUUUUGCAAAGCUUGUAGCAGUAGCUCAGUUGCCUGCAGCAUCCUUGUGUGUAGCAACAGAGGAUUGAGCAUCA
B5: chr7:123541454:123541562:-|3pUTR|ENSG00000128609|unk|total|mutant (ssRNA)
RNA: GGGAGUUCUACAGUCCGACGAUCUCCACCGUGUCAUUUUAUUUCCGUCAUUAUUGAAUUAUACCAUUUACUCUGUUUUCUUACCGUCUUAAUUUUAUUAUAUUUUGUUGUUACUGUAUUAUAUUUGAAAACCUUCAAAUCCGACAACAGAGGAUUGAGCAUCA
B6: chr3:15254852:15254953:-|3pUTR|ENSG00000131370|msi1|total|mutant (ssRNA)
RNA: GGGAGUUCUACAGUCCGACGAUCAAACUGUUAAUUCUGUCACAGCCUGUAUAUUUCCGUCAUUUGUAAAUCUCUUCAUACAACCGUGACUUCUUUUUUGACUGAUACAGUAUCUUAAUUACAAGGUUAUUUUGUACUUGUCUUCAACAGAGGAUUGAGCAUCA
B7: chr19:57593639:57593745:+|3pUTR|ENSG00000171649|unk|total|mutant (ssRNA)
RNA: GGGAGUUCUACAGUCCGACGAUCUGAACCUUCUUAUUUCUCUACAUUCUUGCCAUACUUGGUAUGGUCCGUCUUUUUAAUUUCCGUUGUUUUAACCGCUGUAUAACCGCAUCUGUCUGUGAUUUUAUUGCAUUUUUCUGGUAUCAACAGAGGAUUGAGCAUCA
B8: chr1:228494639:228494729:+|3pUTR|ENSG00000168159|msi1_unk|total|mutant (ssRNA)
RNA: GGGAGUUCUACAGUCCGACGAUCGCCAUCGUGUCUCAUCUUGCUGUUAUCUCCCGCUCUUUCCCUCCUCCCAUUUCCUUCCGCCGUUGAAUUUUGCAAAGCUUGCCGCAGCCGCUCAGUUGCCUGCAGCAUCCUUGUGUGCCGCAACAGAGGAUUGAGCAUCA
B9: chr19:57593639:57593745:+|3pUTR|ENSG00000171649|unk|FALSE|unique (ssRNA)
RNA: B7 RNA with C68U, C69A, C83U, C84A, C95U, C96A, C106U, C107A
B10: chr10:30313878:30313980:-|CDS|ENSG00000107951|unk|total|mutant (ssRNA)
RNA: GGGAGUUCUACAGUCCGACGAUCUGUUUUUAUAUUUAAGCCCUUCAUGUACUUACUCAUUUUUUCUUCUGUGUAAUAAUCUACCGGGAAGGGAGCAAAACAAACCUGAUUCUUCUCCUCUGUACAUUCAGAAUCCAUUUGAAACAACAGAGGAUUGAGCAUCA
B11: chr1:20742972:20743075:-|3pUTR|ENSG00000127483|unk|FALSE|unique (ssRNA)
RNA: GGGAGUUCUACAGUCCGACGAUCUAACCCUUUCUUAUUUGUAUUUGUUUUAGUAUUGUGAAGUUGUGUUAAAUAGUACUAGCUAGAAAUACAAAUUUCUGGUUAUCAUUUCUCUUCCCUGUGGCACUUGACAUUUUAAUUGUCCAACAGAGGAUUGAGCAUCA
B12: chr12:39618871:39619093:-|CDS|ENSG00000173208|unk|total|mutant (ssRNA)
RNA: GGGAGUUCUACAGUCCGACGAUCUAUUAUGAUGUUCUCCCAAUCUGUGGCUCACUUGUAUUCCAAUCUGACCAAACCUAUUUCCGAUGUAAUGCUGACCUCCUAUACACUCAUUCAAACUGCUACAUCCAGAGGAGCAAGCCCCAACAGAGGAUUGAGCAUCA
B13: chr8:17753977:17754079:-|CDS|ENSG00000129422|unk|FALSE|bound_elsewhere (ssRNA)
RNA: GGGAGUUCUACAGUCCGACGAUCAAAAAAGCAGAAAUUCUAAUUAACAAGACACAUAAGCAGCAGUUUAAUAAACUCAUUACUAGCCAGGCUGUGCAUGUUACAACUCAUUCUAAAAAUGCUUCACACAGGGUUCCAAGAACACAACAGAGGAUUGAGCAUCA
B14: chr1:152032676:152032810:-|CDS|ENSG00000163191|unk|FALSE|unique (ssRNA)
RNA: GGGAGUUCUACAGUCCGACGAUCGGACCCUGGUGUCCUUGACCGCAUGAUGAAGAAACUGGACACCAACAGUGAUGGUCAGCUAGAUUUCUCAGAAUUUCUUAAUCUGAUUGGUGGCCUAGCUAUGGCUUGCCAUGACUCCUUCAACAGAGGAUUGAGCAUCA
B15: chr2:27041412:27041530:+|3pUTR|ENSG00000119777|msi1_unk|total|mutant (ssRNA)
RNA: GGGAGUUCUACAGUCCGACGAUCACUUCAAAAUGCCCAGCCUGCCCCAAAUGCCUCUAAGCCCCUCCCUGUCCCCUCCCUUGCCGUCCUACUUCUUCCAACUUUCCAUUCCCCAUCAUGCUGGGGGUCUUGGUCACAAGGCUCCAACAGAGGAUUGAGCAUCA
B16: chr11:49981574:49982501:-|CDS|ENSG00000221954|control|control|control (ssRNA)
RNA: GGGAGUUCUACAGUCCGACGAUCGAACAAUAGCUUGGAGGGGAGGUGUAAAGCCCUCUCCACCUGUAUUUCUCACAUCAUAGUAGUUGUCUUAUUCUUUGUGCCCUGUAUAUUUGUGUAUCUGCGCUCAGUGACCACUCUGCCCAACAGAGGAUUGAGCAUCA
B17: chr15:34980028:34980129:-|3pUTR|ENSG00000198146|msi1|FALSE|unique (ssRNA)
RNA: GGGAGUUCUACAGUCCGACGAUCGGUUCUGUUAUUUAAGCCUGUUCUAAGUUUGAUCAAAUGGCAAUGACUAGGUCUAGUUUUAGUUUUUAUUUUUGCAGGAGUCUAUUGCUAAAGAAUUUUAUUUUGAUGCUUGUUAAAUUUCAACAGAGGAUUGAGCAUCA
B18: ENSG00000070961:be:win_5801|3pUTR|ENSG00000070961|bound_else_gene|NA|bound_elsewhere_windowed (ssRNA)
RNA: GGGAGUUCUACAGUCCGACGAUCGAAAAGGGAAAUGUUUUCAGUUUUCUUUUUUAUUUUGGUUAUGCUUAAAUAUGAAUGUAAUUACCAAAAGAUUUAGAAGUGCAUGUGCUUUGGAGGAUUUGUAUUGAGCUUUUACAGUAUCAACAGAGGAUUGAGCAUCA
B19: chr10:11920118:11920232:-|3pUTR|ENSG00000151461|unk|total|mutant (ssRNA)
RNA: GGGAGUUCUACAGUCCGACGAUCGCCGUAUAUUCCGUCGGAGAGCACAUCUGUAUGCGACAACUUGAUUACAUCUUUUUUUCCCGCUAUUUUGCAUUUUUUCUUUUACCAUGUUUCAGUUUCUGCAUGCCGAUUUAAAUAAAACAACAGAGGAUUGAGCAUCA
B20: ENSG00000114744:stop:overlap|stop_codon|ENSG00000114744|stop_codon|NA|stop_codon (ssRNA)
RNA: GGGAGUUCUACAGUCCGACGAUCAACAAGCAUUGGAAGAGAUGAAGACAAAUCACUGUAGGAGAGUUGUUCGCAACAUCAAGUAGUACCAGUUUUAAGGUUUUAAUUCAUUUGAAUCACUUAUGAAUUGAUGAUAUACAGCAACAACAGAGGAUUGAGCAUCA
B21: chr15:34980028:34980129:-|3pUTR|ENSG00000198146|msi1|total|mutant (ssRNA)
RNA: B17 RNA with U71C, A72C, U77C, A78C, U83C, A84C
B22: chr15:83017406:83017507:-|3pUTR|ENSG00000064726|msi1|FALSE|unique (ssRNA)
RNA: GGGAGUUCUACAGUCCGACGAUCGGCCUAAUAAAAUGCCCAAGAAAAUAUUCAGUGCAUUUAUAGAGAAGGAUAUUUUGUAGUAGUAUAGUAAUGUGUUAUGUAGUACAGUUUUAAAGCUAUAAAUGGAAUUUUGUGUAAAUUCAACAGAGGAUUGAGCAUCA
B23: ENSG00000070961:be:win_4501|3pUTR|ENSG00000070961|bound_else_gene|NA|bound_elsewhere_windowed (ssRNA)
RNA: GGGAGUUCUACAGUCCGACGAUCCCUUUUGUUCAGAAUUUAGUAGAUUGUUUAAUGCAGGACAUCAACUACAUAAUGAAAGAUGCUUGAAAUGCUUUUGUUAUUUCAGGCAAAUCAAAUUAAAUCAGACUAUCAAACUACAAGCAACAGAGGAUUGAGCAUCA
B24: chr10:11920118:11920232:-|3pUTR|ENSG00000151461|unk|FALSE|unique (ssRNA)
RNA: B19 RNA with C25U, C26A, C34U, C35A, C83U, C84A, C129U, C130A
B25: chr7:157269180:157269282:+|3pUTR|ENSG00000009335|unk|FALSE|unique (ssRNA)
RNA: GGGAGUUCUACAGUCCGACGAUCAUUUUAGGUUGUUUUAUGUUGAAUGUUCUAUAUCUUAUUAGUUAAUUUGUAUAUUUUAUUAGUAUUUUGGAAAUAGCAUAUCUGAGACUGAAGAGAAAUUGACAAUUCACUUAUUUGUGGCAACAGAGGAUUGAGCAUCA
B26: chr15:83017406:83017507:-|3pUTR|ENSG00000064726|msi1|total|mutant (ssRNA)
RNA: B22 RNA with U63C, A64C, U80C, A81C, U83C, A84C, U88C, A89C, U103C, A104C
B27: chr12:39553730:39553837:-|3pUTR|ENSG00000173208|unk|FALSE|unique (ssRNA)
RNA: GGGAGUUCUACAGUCCGACGAUCGAAGUAUGUUAAGCUAAGCACAGAGAAAAAAAGGCAGCAAGACAUGUUUUAUAAGAUUUUAGCAUUAAGGAAGUAUAUGAUCUGACUUUUCAGAAGAAAAUAAACAAAUGCAUUAUGUAACAACAGAGGAUUGAGCAUCA
B28: chr11:35231809:35232301:+|3pUTR|ENSG00000026508|msi1|FALSE|unique (ssRNA)
RNA: GGGAGUUCUACAGUCCGACGAUCACAACACCAAGAAUUGAUUUUGUAGCCAACAUUCAUUCAAUACUGUUAUAUCAGAGGAGUAGGAGAGAGGAAACAUUUGACUUAUCUGGAAAAGCAAAAUGUACUUAAGAAUAAGAAUAACAACAGAGGAUUGAGCAUCA

Where a chain is given by its changes, count along the chain named. In all, about 5,800 sequences were measured (“enrichment r”: median about 0.54, highest 2% from about 16 on). For the sample, the highest values were picked, then their nearest neighbours and some sequences at random.

This assay deals with MSI1 full-length (mouse, UniProt Q61474 1-362). As to the kind of experiment: nsRBNS (natural sequence RNA bind-n-seq); RBNS binding buffer (assumed for nsRBNS): 25 mM Tris pH 7.5, 150 mM KCl, 3 mM MgCl2, 0.01% Triton X-100, 500 ug/ml BSA, 20 U/ml SUPERase-In, 4 C; UNK is unkempt and MSI1 is Musashi-1; names of the RNAs are library labels; protein concentration not given here; high values mean tight binding.
Chain of MSI1 full-length (Q61474 whole entry): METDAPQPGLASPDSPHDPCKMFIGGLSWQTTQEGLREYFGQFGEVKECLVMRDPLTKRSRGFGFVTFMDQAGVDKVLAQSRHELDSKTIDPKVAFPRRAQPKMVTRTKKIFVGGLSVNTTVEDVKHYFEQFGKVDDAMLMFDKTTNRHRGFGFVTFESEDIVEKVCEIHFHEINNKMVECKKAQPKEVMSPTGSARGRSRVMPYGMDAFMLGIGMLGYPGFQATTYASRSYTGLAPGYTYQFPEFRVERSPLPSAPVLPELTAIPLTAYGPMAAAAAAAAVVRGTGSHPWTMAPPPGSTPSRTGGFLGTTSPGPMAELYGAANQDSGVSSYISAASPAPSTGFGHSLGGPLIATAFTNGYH
For the molecule B1, the binding signal came to 0.448 enrichment R. For B2 the value was 4.58 enrichment R; for B3, 4.46 enrichment R. For B4 the value was 21.5 enrichment R; for B5, 37 enrichment R; for B6, 0.393 enrichment R.

For B7, the binding signal is 1.4 enrichment R. For B8 the value was 0.702 enrichment R; for B9, 19.1 enrichment R.

Molecule B10 registered a binding signal of 0.482 enrichment R. The molecule B11 gave a binding signal of 3.75 enrichment R. B12 returned a binding signal of 0.621 enrichment R. Then B13, with 2.45 enrichment R. For B14 the value was 0.264 enrichment R; for B15, 0.832 enrichment R.

B16 came in with a binding signal of 2.83 enrichment R. Turning to B17, the binding signal is 77.2 enrichment R. Then B18, with 1.05 enrichment R; and B19, with 0.709 enrichment R.

Molecule B20 displayed a binding signal of 16.3 enrichment R. In turn, B21 came in with a binding signal of 0.774 enrichment R. As for B22, the binding signal amounted to 44.9 enrichment R. In turn, B23 gave a binding signal of 0.644 enrichment R. In the case of B24, the binding signal was 23.3 enrichment R. Then B25, with 12.7 enrichment R; and B26, with 0.489 enrichment R. Then B27, with 2.43 enrichment R. B28: the binding signal came out at 0.807 enrichment R.
